TEAD-YAP inh: TEAD-YAP interaction inhibition, primary screen, TEAD-YAP interaction inhibitor project, luminescence, HEK-TIYL cells; inhibition, % at 9.12 µM; actives 1.4% (n = 640,000); TEAD-Gal4/YAP UAS-luciferase luminescence; in the data active = inhibition above about 32%;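 note: 0% = median of test compound wells and 100% = reference inhibitor wells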
FBW7 activator: FBW7 E3 ligase activators, primary screen, biochemical, AlphaScreen, human | actives 0.13% (n = 650,000) | F-box/WD repeat-containing protein 7 (Homo sapiens), Q969H0 | normalized activity (activation), % at 26.1 µM | AlphaScreen FBW7–phospho-cyclin E peptide binding, activator screen; in the data active = normalized activity above about 1.9%;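 note: purified mutant Fbw7 with reduced substrate affinity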
MITF inh: MITF inhibitors, primary screen, biochemical, AlphaScreen, human; Microphthalmia-associated transcription factor (Homo sapiens), O75030; AlphaScreen MITF homodimerization, bead proximity signal; inhibition, % at 2.6 µM; actives 0.91% (n = 650,000); in the data active = inhibition above about 50%;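 note: 0% = vehicle wells with protein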
Target sequence (O75030 whole entry, looked up): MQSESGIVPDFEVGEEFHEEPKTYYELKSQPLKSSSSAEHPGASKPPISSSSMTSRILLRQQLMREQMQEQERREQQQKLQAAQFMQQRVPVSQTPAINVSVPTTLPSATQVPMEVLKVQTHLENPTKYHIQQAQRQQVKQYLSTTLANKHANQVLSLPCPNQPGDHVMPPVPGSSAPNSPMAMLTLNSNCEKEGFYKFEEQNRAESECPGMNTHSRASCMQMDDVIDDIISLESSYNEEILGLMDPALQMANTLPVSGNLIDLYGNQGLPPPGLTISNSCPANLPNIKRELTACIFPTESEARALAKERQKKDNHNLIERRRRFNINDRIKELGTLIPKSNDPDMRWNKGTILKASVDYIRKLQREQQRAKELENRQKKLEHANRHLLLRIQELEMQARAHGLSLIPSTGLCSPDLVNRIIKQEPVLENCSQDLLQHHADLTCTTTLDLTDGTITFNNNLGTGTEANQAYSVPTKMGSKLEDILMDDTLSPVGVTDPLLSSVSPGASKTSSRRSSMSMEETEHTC
GPR151 ag: activators of human GPR151, primary screen, cell-based, PathHunter beta-arrestin, luminescence; PathHunter beta-arrestin GPR151 cells; actives 1% (n = 650,000); activation, % at 11.2 µM; in the data active = activation above about 4.9%;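 note: 0% = median of compound wells and 100% = cells with positive control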
MITF confirm: MITF inhibitors, retest of hits, confirmation, biochemical, AlphaScreen, triplicate | shares compounds with MITF inh | AlphaScreen MITF homodimerization, biotin/His-MITF beads | inhibition, % at 2.6 µM | actives 16% (n = 4,700);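 active = inhibition above a cutoff derived from the DMSO control wells, cut at about 28% in these data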;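 note: 0% = MITF dimer wells with DMSO only; inhibitors lower the bead chemiluminescence by keeping MITF from dimerizing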
AS interf DR: AlphaScreen optical interference compounds, dose response, counter-screen, biochemical, HTS | shares compounds with MITF inh | AlphaScreen optical interference counterscreen, cell-free | IC50, µM | actives 6% (n = 480) | AID 1259373, 2018; call rule not given here
AS interf ctr: AlphaScreen optical interference compounds, counter-screen for MITF inhibitor project, biochemical, triplicate; shares compounds with MITF inh; LysRS AlphaScreen counterscreen, signal interference; inhibition, % at 2.6 µM; actives 7.6% (n = 4,700); AID 1259376, 2018;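 active = inhibition above a cutoff derived from the DMSO control wells, cut at about 30% in these data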
* marks the source's active call; other numbers are inactive results; x = not tested or not shown. Shown are actives, neighbours in structure and some others; about 3.5% of the full set was active somewhere.

SMILES | TEAD-YAP inh | FBW7 activator | MITF inh | GPR151 ag | MITF confirm | AS interf ctr | others
Brc1ccc(CN2CCN(c3ccccn3)CC2)cc1 | 9 | 0 | 53* | 0 | -2 | 3
Cc1ccc(S(=O)(=O)n2ccn(C(=O)c3ccccc3)c2=O)cc1 | -1 | 0 | 18 | 0 | x | x
CCN(CC)C(=O)CN1CCCC(c2ncncc2S(C)(=O)=O)C1 (stereo not drawn) | -3 | 0 | 64* | 0 | 9 | 11
CCCCC[C@H](O)/C=C/[C@@H]1[C@@H](C/C=C\CCCC(=O)NCCCCCNC(=O)CCCCC2SC[C@@H]3NC(=O)N[C@H]23)[C@@H](O)C[C@H]1O (stereo partly drawn) | x | x | 124* | -1 | 123* | 101*
CCOC(=O)C(C)Oc1cc(Br)c(C=O)cc1OC (stereo not drawn) | 4 | 0 | 4 | 0 | x | x
O=C(NCCN(Cc1ccco1)C1CCCC1)c1ccc2c(=O)n3c(nc2c1)CCCCC3 | -6 | 1 | 10 | 0 | x | x
CCOC(=O)CSC1=C(C#N)C(c2ccc(CC)cc2)CC(=O)N1 (stereo not drawn) | 5 | 0 | -3 | -1 | x | x
CCN1CCN(C2CCN(Cc3cc(OC)ccc3OC)CC2)CC1 | 10 | 0 | 61* | 0 | -5 | -6
c1ccc(-c2ccc(OCCCCn3cncn3)cc2)cc1 | -51 | 0 | 55* | 1 | 37* | 7 | AS interf DR=>6.5
O=C(NCc1ccccc1)c1ccnc(-c2cccs2)c1 | -5 | 0 | 31 | -1 | x | x
CCCc1ccc(Oc2c(C)oc3c(C)c(OC)ccc3c2=O)cc1 | -1 | 1 | 6 | -2 | x | x
CN(C)c1ccc(N=c2cc(-c3ccccc3)cc(-c3ccccc3)s2)cc1 | -3 | 0 | 54* | -2 | 12 | 17
O=C(NCc1nc(-c2ccccc2)no1)c1ccccc1Cl | -9 | 0 | 1 | 0 | x | x
O=C(NN1C(=O)/C(=C\c2ccco2)SC1=S)c1ccccc1Cl | 1 | 0 | 35 | 0 | x | x
O=C(C1CCN(Cc2ccccc2)CC1)N1CCN(Cc2ccccc2)CC1 | 19 | 0 | 55* | -1 | 6 | 13
O=C1CCCN1C(=O)CN1CCCCC1 | 6 | 0 | 52* | -1 | 14 | 13
CC1CCCN(C2CCN(Cc3ccc(Cl)cc3)CC2)C1 (stereo not drawn) | -13 | 0 | 56* | 0 | 6 | 2
CCc1cc2c(cc3c(=O)n(CC(=O)N4CCN(Cc5ccccc5)CC4)ncn32)s1 | 6 | 0 | 11 | -1 | x | x
COc1cc(NC(=O)C(C)(C)C)c(C(=O)OCC(N)=O)cc1OC | 0 | 0 | 1 | 0 | x | x
CCN(CC)C(=O)CN1CCN(c2ncccn2)CC1 | 0 | 0 | 56* | 1 | 18 | 10
COC(=O)[C@@H]1CCCN1Cc1ccc2c(c1)CN(Cc1ccccc1)CCO2 | -3 | 0 | -7 | -1 | x | x
Cc1ccc2nc(N3CCC(NCCc4ccccc4F)CC3)nc(C)c2c1 | 12 | 0 | 73* | 1 | -12 | -7
CCN1CCN(CCOc2ccc3ccccc3c2Cl)CC1 | -2 | 0 | 58* | 0 | 11 | 19
CCC(C)NC(=O)c1ccccc1NC(=O)CN(c1cccc([N+](=O)[O-])c1)S(C)(=O)=O (stereo not drawn) | 11 | 0 | -2 | 3 | x | x
CCOC(=O)c1c(-c2ccc(OC)c(OC)c2)csc1NC(=O)CCN1CCN(C)CC1 | 5 | 0 | 81* | -1 | -5 | 3
CCOC(=O)C1=C(C)N=c2s/c(=C\c3ccc(OCc4ccc([N+](=O)[O-])cc4)c(OCC)c3)c(=O)n2C1c1ccc(Cl)cc1 (stereo not drawn) | -12 | 0 | 7 | 0 | x | x
CC1CCCN(C(=O)c2nn(C)cc2[N+](=O)[O-])C1 (stereo not drawn) | 3 | 0 | 9 | 0 | x | x
O=c1c2ccccc2[nH]c(=S)n1C1CC1 | 4 | 0 | -4 | 0 | x | x
O=C(NCCO)C(=O)NCC1OCCCN1S(=O)(=O)c1ccc(Cl)cc1 (stereo not drawn) | -2 | 0 | -1 | 1 | x | x
CCC[C@@H]1NC(=O)[C@H]2CN(C(=O)NC3CCCCC3)CCN2C1=O | 5 | 0 | 77* | 1 | 71* | -10 | AS interf DR=>6.5

Screens from PubChem BioAssay.
